Experimental data: PubChem BioAssay AID489036 (National Center for Advancing Translational Sciences (NCATS), 2010)
Where “and” joins values, the source holds several entries; their conditions need not be identical. Equal entries are not always repeated. Inconclusive results are not listed. Calls of active or inactive are those of the source. Calls follow the shape of the dose curve; as a rule, active = well fitted inhibition curve with a large enough effect; inconclusive = small, poorly fitted or top-dose-only effect, or effect the other way; inactive = flat fitted curve, though single readings scatter.

Assay: VP16 selectivity assay for inhibitors of ROR gamma transcriptional activity
Conditions: Drosophila Schneider Gal4-VP16 UAS-luciferase reporter, 20 h; series mostly up to 92.2 µM
Procedure, shortened: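 Drosophila Schneider cells stably expressing a Gal4-VP16 fusion under a metallothionein promoter and a UAS-driven Photinus luciferase reporter. Compound preincubated 1 hr, copper sulfate added (700 uM final), then 20 hr at ambient temperature before luminescence read.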

**Q.** Which Potency does the source give for `COc1cc(O)c(C(CC(=O)N2CCCC(C)C2)c2ccc(C(C)C)cc2)c(OC)c1` (stereo not drawn) here?
**A.** 25.7 µM (active)

**Q.** With `COc1cc(O)c(C(CC(=O)N2CCCC(C#N)C2)c2ccc3c(c2)OCO3)c(OC)c1` (stereo not drawn) as the compound, how does the Potency read?
**A.** inactive

**Q.** Which Potency does the source give for `COc1ccc2nc(NNC(=O)COc3ccccc3)sc2c1` here?
**A.** 6.45 µM (active)

**Q.** With `c1ccc(Cn2c(-c3ccccc3)c[n+]3c2SCCC3)cc1` as the compound, how does the Potency read?
**A.** 45.7 µM (active)

**Q.** Which Potency does the source give for `COc1cc(O)c(C(CC(=O)N2CCC[C@H](C)C2)c2ccc3c(c2)OCO3)c(OC)c1` (stereo partly drawn) here?
**A.** inactive

**Q.** For `COc1cc(O)c(C(CC(=O)N2CCC(Cc3ccccc3)CC2)c2ccc(OC)c(OC)c2)c(OC)c1` (stereo not drawn), which Potency is on record?
**A.** inactive

**Q.** Which Potency does the source give for `Cc1cc(C)nc(-n2nc(C)cc2NC(=O)CNC(C)c2ccccc2)n1` (stereo not drawn) here?
**A.** 18.2 µM (active)

**Q.** For `COc1cc(O)c(C(CC(=O)Nc2ccc(C)cc2)c2ccc3c(c2)OCO3)c(OC)c1` (stereo not drawn), which Potency is on record?
**A.** 40.7 µM (active)

**Q.** Which Potency does the source give for `COc1cc(O)c(C(CC(=O)N2CCCC(CN3CCCCC3)C2)c2ccc3c(c2)OCO3)c(OC)c1` (stereo not drawn) here?
**A.** inactive

**Q.** With `COc1cc(O)c(C(CC(=O)N2CCc3ccccc32)c2ccc3c(c2)OCO3)c(OC)c1` (stereo not drawn) as the compound, how does the Potency read?
**A.** inactive

**Q.** With `CC(C)(C)OC(=O)N1CCC[C@H]1C(=O)N1CCC(C(=O)N[C@H](Cc2ccccc2)C(=O)NCc2ccc(F)cc2)CC1` as the compound, how does the Potency read?
**A.** inactive

**Q.** For `COc1ccc(C(=O)Nc2cc(-c3ccc(C)cc3)no2)cc1`, which Potency is on record?
**A.** inactive

**Q.** For `O=C(CCCN1C(=O)/C(=C/c2ccccc2Cl)SC1=S)Nc1cccnc1`, which Potency is on record?
**A.** 28.8 µM (active)

**Q.** Which Potency does the source give for `COC(=O)Cn1c(CN2CCc3ccccc3C2)nc2c1c(=O)n(C)c(=O)n2C` here?
**A.** 9.11 µM (active)

**Q.** Which Potency does the source give for `CCNC(=O)CCc1nc(-c2ccc(C(C)(C)C)cc2)no1` here?
**A.** 5.75 µM (active)

**Q.** With `CC1CCCN(C(=O)CC(c2ccccc2)c2ccc(O)cc2)C1` (stereo not drawn) as the compound, how does the Potency read?
**A.** inactive

**Q.** Which Potency does the source give for `COc1cc(O)c(C(CC(=O)N2CCCC(C)C2)c2ccccc2OC)c(OC)c1` (stereo not drawn) here?
**A.** inactive

**Q.** For `COc1cc(O)c(C(CC(=O)N2CCCC(C)C2)c2ccc(C)cc2)c(OC)c1` (stereo not drawn), which Potency is on record?
**A.** 45.7 µM (active)

**Q.** For `COc1cc(OC)c(C(CC(=O)N2CC(C)CC(C)C2)c2ccc3c(c2)OCO3)c(OCC(N)=O)c1` (stereo not drawn), which Potency is on record?
**A.** inactive

**Q.** For `COc1cc(OC)c(C(c2ccccc2)C(C)(C)C(=O)N2CC(C)CC(C)C2)c(OC)c1` (stereo not drawn), which Potency is on record?
**A.** 18.2 µM (active)

**Q.** For `Cc1ccc(-c2cn(-c3ccccc3)c3[n+]2CCCS3)cc1`, which Potency is on record?
**A.** 10.2 µM (active)

**Q.** Which Potency does the source give for `COCC1CCCN(C(=O)CC(c2ccc3c(c2)OCO3)c2c(O)cc(OC)cc2OC)C1` (stereo not drawn) here?
**A.** inactive

**Q.** Which Potency does the source give for `Cc1cc(C)n(-c2nc(SCC(=O)O)c3c4c(sc3n2)CCCC4)n1` here?
**A.** 16.2 µM (active)

**Q.** For `COc1cc(O)c(C(CC(=O)N2CCCC(C)C2)c2ccc(OC)c(OC)c2)c(OC)c1` (stereo not drawn), which Potency is on record?
**A.** inactive

**Q.** For `CCOc1cccc(-c2cc(-c3n[nH]c(=S)n3CC)c3ccccc3n2)c1`, which Potency is on record?
**A.** 2.29 µM (active) and 4.07 µM (active)

**Q.** Which Potency does the source give for `CCOC(=O)C1CCN(CC(=O)Nc2cc(C)nn2-c2nc3ccccc3s2)CC1` here?
**A.** 22.9 µM (active)

**Q.** With `CC1=C(\C=C/C(C)=C/C=C\C(C)=C\C(=O)O)C(C)(C)CCC1` as the compound, how does the Potency read?
**A.** 8.48 µM (active)

**Q.** Which Potency does the source give for `COc1cc(O)c(C(CC(=O)N2C[C@H](C)C[C@H](C)C2)c2ccc3c(c2)OCO3)c(OC)c1` (stereo partly drawn) here?
**A.** inactive
